Bioassay records: PubChem, several laboratories
Rows were chosen to be rich in hits. Some 2.2% of all compounds tested hit in one or more screens of this group.
Ba/F3 V617F tox: loss of viability in JAK2V617F-driven Ba/F3 cells. actives 1.1% (n = 220,000). Ba/F3 EpoR-JAK2V617F viability, ATP luminescence. inhibition, % at 5.6 µM;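 active means inhibition above the campaign mean plus 3 SD over all tested compounds, cut at about 24% in these data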;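 further: cytokine-independent growth of Ba/F3 cells driven by EpoR plus mutant JAK2; 0% = DMSO-treated cells and 100% = JAK inhibitor I control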
KLF5 inh: suppresses KLF5 promoter-driven expression. DLD-1 KLF5 promoter-luciferase reporter, luminescence. inhibition, % at 5 µM. actives 0.23% (n = 290,000);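 active means inhibition above a per-plate limit of that plate's mean compound inhibition plus 3 SD, cut at about 60% in these data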;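 further: 0% = DMSO wells and 100% = LY294002 at 200 µM; higher means less KLF5 promoter-driven luciferase light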
IEC-6 tox: kills IEC-6 intestinal cells in KLF5 counter-screen; actives 0.78% (n = 290,000); IEC-6 cytotoxicity, luminescence viability; inhibition, % at 5 µM; in the data active means inhibition above about 22%;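 further: 0% = plate median of test compound wells and 100% = cytotoxic reference compound wells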
BaF3 tox: reduces parental Ba/F3 cell viability, JAK2V617F counter-screen; CellTiter-Glo ATP luminescence; inhibition, % at 5.6 µM; actives 1.1% (n = 220,000); AID 1486;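 active means inhibition above a per-campaign cutoff, the mean inhibition of all tested compounds plus 3 SD, cut at about 27% in these data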;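 further: 0% = DMSO wells and 100% = JAK Inhibitor I control wells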
aSyn UTR inh: 5' untranslated region of α-synuclein, MLPCN primary screen | alpha-synuclein 5'UTR reporter, inhibitor activity | inhibition, % (tested at 7.5 µM) | actives 0.82% (n = 300,000); in the data active means inhibition above about 60%; inconclusive means no clear call, values can overlap the other calls;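 further: H4 neuroglioblastoma cells stably carrying SNCA 5'UTR luciferase fusion; 0% = DMSO wells and 100% = positive control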
APP transl inh: APP translation inhibition. actives 0.82% (n = 190,000). inhibition, % at 2 µM. SH-SY5Y APP 5'UTR-luciferase reporter, luminescence. AID 1285;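 active means inhibition above a set limit, derived from the sample mean plus 3 SD, cut at about 45% in these data; inconclusive means one replicate passes the limit while the other fails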
Starred values were filed as active, the others as inactive; ? = inconclusive; . = no result shown.

SMILES | Ba/F3 V617F tox | KLF5 inh | IEC-6 tox | BaF3 tox | aSyn UTR inh | APP transl inh
Cc1ccc2nc(C)c(C(=O)NN=C3CCCCCC3)n2c1 | -1 | -9 | 9 | 2 | -16 | 84*
COc1ccccc1C(=O)O/N=C(\N)c1ccccn1 | 3 | -90 | 8 | 10 | 31 | .
CC(C)(C)c1cc[n+](C2=C([O-])c3ccccc3C(=O)/C2=N\S(=O)(=O)c2cccs2)cc1 | -3 | -42 | -4 | -5 | 69* | .
Cc1cccc(NS(=O)(=O)c2ccc(NC(=O)CN(c3cc([N+](=O)[O-])ccc3C)S(C)(=O)=O)cc2)c1 | 11 | 0 | 97* | 12 | 101* | 11
COc1ccc(C2=Nn3c(nnc3-c3ccncc3)SC2)cc1OC | 0 | -2 | 0 | 1 | 72* | 9
CC(=O)N1CCc2c(sc3c2c(=O)n(-c2ccccc2)c(=O)n3CC(=O)NCC2CCCO2)C1 (stereo not given) | . | -34 | -6 | . | 5 | .
CCOC(=O)c1ccc(NC(=O)NCc2ccccc2OC)cc1 | 6 | -11 | 5 | 3 | 28 | -25
O=[N+]([O-])c1ccc(O)c2ncccc12 | -6 | 7 | -4 | 4 | 72* | -7
Cc1ccc(-n2c(N)c(C(=O)Nc3c(C)n(C)n(-c4ccccc4)c3=O)c3nc4ccccc4nc32)cc1C | -2 | -8 | 10 | 2 | 74* | -7
CCOC(=O)Cn1nnnc1CN(Cc1cccs1)Cc1cc2cc(C)ccc2[nH]c1=O | -1 | 7 | -7 | 2 | 23 | 62*
O=C1c2ccccc2C(=O)C1c1ccnc2ccccc12 | -4 | -135 | 8 | 1 | 89* | -146
CC(=O)CSc1ccc(-c2nc3ccccc3[nH]2)cn1 | . | -13 | 20 | . | -72 | .
Cc1ccnc(NC(=O)c2ccc(Cl)s2)c1 | . | -89 | 1 | . | -104 | .
CC1CN(C(=O)CCC(=O)NC2CCCCC2)c2ccccc2S1 (stereo not given) | . | 12 | 4 | . | 5 | .
CSCC[C@H](NC(=O)N1C[C@H]2C[C@@H](C1)c1cccc(=O)n1C2)C(=O)Nc1ccc(NC(C)=O)cc1 | . | -22 | 0 | . | -2 | .
Cc1n(Cc2ccccc2)c2ccccc2[n+]1Cc1ccccc1 | . | -14 | 0 | . | -22 | .
Cc1ccc(-n2c(SCC(=O)Nc3ccc(Cl)cc3)nc(O)cc2=O)cc1 | . | -28 | -8 | . | 17 | .
COc1ccccc1/C=N/n1cnnc1 | -2 | 8 | 2 | 0 | 3 | -4
Cc1ccc(NC(=O)c2cc(N3C(=O)C=CC3=O)ccc2N2CCOCC2)cc1 | -3 | -24 | 0 | 6 | 12 | 77*
COc1ccc(/C=C2/SC(=S)N(CCC(=O)O)C2=O)cc1 | -2 | 26 | -6 | -2 | 98* | 50*
COc1ccc(C(=O)Nn2c(SCC(=O)NCc3ccco3)nc3ccccc3c2=O)cc1 | 4 | -80 | 6 | 10 | 81* | -77
CC1CCCC(C)N1CCCNC(=O)c1cc2c(s1)-c1ccccc1OC2 (stereo not given) | . | -11 | 2 | . | 70* | .
COc1cc(/C=C2/SC(=S)N(CC(=O)O)C2=O)ccc1OCC(=O)Nc1ccc(C)c(C)c1 | . | -11 | -10 | . | -5 | .
Cc1sc2ncnc(NC3CCN(Cc4ccccc4)CC3)c2c1C | 33* | -7 | 16 | 34* | -26 | 4
COc1ccc(C(=O)Nc2nnc(Cc3cccs3)s2)cc1OC | 39* | 14 | 4 | 41* | 26 | 0
SMILES | Ba/F3 V617F tox | KLF5 inh | IEC-6 tox | BaF3 tox | aSyn UTR inh | APP transl inh
COc1ccc2cc(/C=N/NC(=O)c3ccc(CN(c4ccc(C)c(C)c4)S(C)(=O)=O)cc3)c(Cl)nc2c1 | 1 | -35 | 0 | 5 | 65* | 6
COC(=O)c1[nH]c2ccc(F)cc2c1NS(=O)(=O)c1ccc(OC)cc1 | 81* | 53 | 52* | 61* | 100* | 89*
NS(=O)(=O)c1ccc(NC2=CC(=O)C(=O)c3ccccc32)cc1 | . | -34 | -2 | . | 51 | .
Cc1onc(-c2ccc(Cl)cc2)c1-c1ccnc(SCC(=O)Nc2cc(Cl)cc(Cl)c2)n1 | 1 | -4 | 3 | -1 | -5 | .
Clc1ccc(-c2c[n+]3c(n2-c2ccccc2)SCC3)cc1 | 67* | -10 | 5 | 88* | -3 | -18
CCCCc1ccc(-c2ccc(Br)cc2O)nc1 | 3 | -37 | -2 | 3 | -6 | -29
Cc1sc2ncnc(NCCc3ccc(S(N)(=O)=O)cc3)c2c1C | 51* | -41 | 18 | 58* | 4 | 8
Cc1cc(C(=O)CSc2nnc(-c3cccs3)n2Cc2ccccc2)c(C)n1C | 0 | -17 | 2 | 3 | -3 | -8
Cc1ccccc1C(=O)Nc1ccc(-c2nc3ccc(C(=O)c4ccccc4)cc3[nH]2)cc1 | -1 | -41 | 1 | 0 | 35 | -24
O=C(N/N=C\c1c(O)ccc2ccccc12)c1ccc(O)cc1 | . | 53 | 0 | . | 75* | .
Cc1ccc(-c2cc(=O)c3cc(F)ccc3[nH]2)cc1 | 1 | -22 | -6 | 4 | -41 | -6
COc1ccnc2c1c(=O)n(Cc1ccccc1Cl)c(=O)n2C | . | -18 | -4 | . | -1 | .
Cc1ccc(C)c(C2=NNC(=O)CC2)c1 | . | . | . | . | 3 | .
CN(C)CCCN(Cc1ccccc1)C(=S)Nc1cccc(C(F)(F)F)c1 | -1 | -5 | 2 | 10 | 16 | -13
CNc1nc(N/N=C/c2cc3c(cc2[N+](=O)[O-])OCO3)nc(Nc2ccccc2)n1 | 0 | -8 | -8 | 5 | 74* | 6
C[n+]1ccccc1N1CCN(c2ccccc2Cl)CC1 | 56* | -10 | -5 | 62* | -12 | 14
CC(C)(C)SCCNS(=O)(=O)c1ccc2ccccc2c1 | -2 | -3 | 0 | 0 | 1 | 10
COc1ccc(C(=O)C(CN2CCCC2)c2ccccc2)cc1 (stereo not given) | 80* | -15 | 7 | 29* | -112 | 86*
Cc1ccc(-c2nc(CSCC(=O)N3CCN(c4ccccn4)CC3)c(C)o2)cc1 | -3 | -18 | -1 | 7 | 22 | 12
Cc1[nH]c2ccccc2c1/C=C/c1cc[n+](C)cc1 | 85* | -23 | 5 | 77* | -12 | -10
O=C(CN(C(=O)c1ccc(Cl)cc1Cl)N1C(=O)C2C3C=CC(C3)C2C1=O)c1ccc(F)cc1 (stereo not given) | 6 | -6 | 4 | 4 | -9 | -6
COc1ccc(N2C(N)=NC(N)=NC23CCCC3)cc1 | 57* | -8 | -4 | 64* | 1 | 21
COC(=O)C1=C(C)NC(=O)NC1c1ccc2c(c1)OCO2 (stereo not given) | . | 8 | -5 | . | 16 | .
CCC/C=N/NC(=O)c1[nH]c2c([N+](=O)[O-])cccc2c1C | -5 | 7 | 9 | 2 | 21 | 89*
CN1C2C=C3C(C#N)=C(N)C(C#N)(C#N)[C@@H](c4cccc(F)c4)[C@@H]3C1CC2 (stereo not given in full) | -3 | -17 | -3 | 0 | -2 | 2
CN[C@H]1CCc2cc(OC)c(OC)c(OC)c2-c2ccc(OC)c(=O)cc21 | . | . | . | . | 90* | .
CC(C)c1ccccc1NC(=O)CN1C(=O)c2ccccc2C1=O | . | -28 | -1 | . | -2 | .
COc1ccccc1-n1nc(C(=O)O)c2ccccc2c1=O | -3 | -52 | -3 | 69* | 7 | -14
COc1ccc(C2NC(c3ccc(OC)cc3)C(C)C(=O)C2C)cc1 (stereo not given) | . | -24 | 7 | . | 0 | .
O=C(N/N=C/c1cc(Br)c(O)c(Br)c1O)c1ccc2c(c1)OCCO2 | . | -20 | 12 | . | 39 | .
